Assay results taken from PubChem BioAssay (NCI).
Compounds without any hit were thinned out: in the full panel of roughly 83,000, 20% have a hit.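 Each cell line was grown in a 96-well plate and treated with one concentration of compound for 48 hours. Values below 10 were considered active.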 A number with no mark means an inactive call. Calls of active or inactive are those of the source.

Tests used:
Assay in all cases: NCI-60 one-dose screen, 48 h (100 = growth as untreated, 0 = no growth, -100 = all killed)
Settings in all cases: 10 µM unless noted
HCT-15 colon = test system: HCT-15 colon
HT29 colon = test system: HT29 colon
SNB-75 CNS = test system: SNB-75 CNS
SNB-19 CNS = test system: SNB-19 CNS
U251 CNS = test system: U251 CNS
PC-3 prostate = test system: PC-3 prostate
SK-MEL-5 melanoma = test system: SK-MEL-5 melanoma
UACC-62 melanoma = test system: UACC-62 melanoma
LOX IMVI melanoma = test system: LOX IMVI melanoma
SK-MEL-28 melanoma = test system: SK-MEL-28 melanoma
SK-MEL-2 melanoma = test system: SK-MEL-2 melanoma
EKVX NSCLC = test system: EKVX NSCLC
SN12C renal = test system: SN12C renal
UO-31 renal = test system: UO-31 renal
TK-10 renal = test system: TK-10 renal
ACHN renal = test system: ACHN renal
CAKI-1 renal = test system: CAKI-1 renal
A498 renal = test system: A498 renal
CCRF-CEM leukemia = test system: CCRF-CEM leukemia
MOLT-4 leukemia = test system: MOLT-4 leukemia

For `O=C(OCCOCCO)N(c1cccc(Br)c1)c1nc(SCCN2CCOCC2)nc2c1cnn2CC(Cl)c1ccc(Br)cc1` (stereo not given), the growth (HCT-15 colon) was -38.8% (active), the growth (HT29 colon) was 0.205% (active) and the growth (SNB-75 CNS) was 47.7%. The growth (SNB-19 CNS) was -69% (active), the growth (U251 CNS) was 14.9% and the growth (PC-3 prostate) was 12.1%. For the same molecule, the growth (SK-MEL-5 melanoma) was 34.2%, the growth (UACC-62 melanoma) was -58.9% (active) and the growth (LOX IMVI melanoma) was -92.8% (active). The growth (SK-MEL-28 melanoma) was -43.5% (active), the growth (SK-MEL-2 melanoma) was -60.3% (active) and the growth (EKVX NSCLC) was 26.6%. For the same molecule, the growth (SN12C renal) was 20.3%, the growth (UO-31 renal) was -3.09% (active) and the growth (TK-10 renal) was 40.5%. For the same molecule, the growth (ACHN renal) was 2.9% (active), the growth (CAKI-1 renal) was 27.8% and the growth (A498 renal) was 45.5%. The growth (CCRF-CEM leukemia) was -18.4% (active) and the growth (MOLT-4 leukemia) was -24.3% (active).
With `O=C(NC(=S)N1CCN(c2ncnc3c2cnn3-c2ccccc2)CC1)c1ccc(F)cc1` the growth (HCT-15 colon) was 49.9%, the growth (HT29 colon) was 78% and the growth (SNB-75 CNS) was 53.7%. It also gave a growth (SNB-19 CNS) of 84.9%, a growth (U251 CNS) of 85.9% and a growth (PC-3 prostate) of 71.9%. The growth (SK-MEL-5 melanoma) was 56%, the growth (UACC-62 melanoma) was 74.2% and the growth (LOX IMVI melanoma) was 63.4%. The growth (SK-MEL-28 melanoma) was 85.6%, the growth (SK-MEL-2 melanoma) was 91.6% and the growth (EKVX NSCLC) was 86.2%. For the same molecule, the growth (SN12C renal) was 64.9%, the growth (UO-31 renal) was 74.4% and the growth (TK-10 renal) was 140%. The growth (ACHN renal) was 79.6%, the growth (CAKI-1 renal) was 84.8% and the growth (A498 renal) was 124%. It also gave a growth (CCRF-CEM leukemia) of 63.2% and a growth (MOLT-4 leukemia) of 45.2%.
In the case of `COC(=O)c1c(C(=O)OC)c2ccc3c4ccccc4ccc3n2c1C(=O)C(C)Br` (stereo not given), the growth (HCT-15 colon) is reported as 9.95% (active), the growth (HT29 colon) is reported as 24% and the growth (SNB-75 CNS) is reported as 94.3%. For the same molecule, the growth (SNB-19 CNS) was 52.1%, the growth (U251 CNS) was 23.9% and the growth (PC-3 prostate) was 47.1%. For the same molecule, the growth (SK-MEL-5 melanoma) was 24.4%, the growth (UACC-62 melanoma) was 33.5% and the growth (LOX IMVI melanoma) was -5.75% (active). It also gave a growth (SK-MEL-28 melanoma) of 65.4%, a growth (SK-MEL-2 melanoma) of 26.9% and a growth (EKVX NSCLC) of 86.5%. The growth (SN12C renal) was 35.7%, the growth (UO-31 renal) was 45% and the growth (TK-10 renal) was 58.1%. For the same molecule, the growth (ACHN renal) was 43.9%, the growth (CAKI-1 renal) was 71.3% and the growth (A498 renal) was 87.2%. For the same molecule, the growth (CCRF-CEM leukemia) was -4.34% (active) and the growth (MOLT-4 leukemia) was 0.188% (active).
`COc1ccc(C2=NN(C(=O)[C@H]3[C@@H](c4ccco4)c4sc(=O)[nH]c4S[C@@H]3C)C(c3ccc4ccccc4c3)C2)cc1` (stereo not given in full) was tested, and the growth (HCT-15 colon) was 12%, the growth (HT29 colon) was 15.3% and the growth (SNB-75 CNS) was 50.8%. It also gave a growth (SNB-19 CNS) of 39.8%, a growth (U251 CNS) of 19.5% and a growth (PC-3 prostate) of 28.6%. It also gave a growth (SK-MEL-5 melanoma) of 36.5%, a growth (UACC-62 melanoma) of 29% and a growth (LOX IMVI melanoma) of 31.3%. For the same molecule, the growth (SK-MEL-28 melanoma) was 32%, the growth (SK-MEL-2 melanoma) was 32.3% and the growth (EKVX NSCLC) was 23.2%. For the same molecule, the growth (SN12C renal) was 39%, the growth (UO-31 renal) was 19.5% and the growth (TK-10 renal) was 50.4%. The growth (ACHN renal) was 16%, the growth (CAKI-1 renal) was 20.7% and the growth (A498 renal) was 102%. For the same molecule, the growth (CCRF-CEM leukemia) was 6.09% (active) and the growth (MOLT-4 leukemia) was 12%.
`N#CC1=C(c2cccs2)Nc2c(c(-c3ccccc3)nn2-c2ccccc2)C12C(=O)Nc1ccc(Cl)cc12` (stereo not given) gave a growth (HCT-15 colon) of 10.5%, a growth (HT29 colon) of 14.4% and a growth (SNB-75 CNS) of 36.9%. It also gave a growth (SNB-19 CNS) of 13.4%, a growth (U251 CNS) of 16.2% and a growth (PC-3 prostate) of 12.8%. It also gave a growth (SK-MEL-5 melanoma) of 25.1%, a growth (UACC-62 melanoma) of 15.4% and a growth (LOX IMVI melanoma) of 25.8%. For the same molecule, the growth (SK-MEL-28 melanoma) was 41.8%, the growth (SK-MEL-2 melanoma) was 22.8% and the growth (EKVX NSCLC) was 13.3%. For the same molecule, the growth (SN12C renal) was 33.8%, the growth (UO-31 renal) was 12.7% and the growth (TK-10 renal) was 31.5%. The growth (ACHN renal) was 12.6%, the growth (CAKI-1 renal) was 23.3% and the growth (A498 renal) was 88.8%. For the same molecule, the growth (CCRF-CEM leukemia) was 13.7% and the growth (MOLT-4 leukemia) was 19.3%.
`OC1CCC(Cn2c(C(F)(F)F)cc3c(Cl)ncnc32)CC1` (stereo not given) was tested, and the growth (HCT-15 colon) was -14.2% (active), the growth (HT29 colon) was 49.9% and the growth (SNB-75 CNS) was -71.6% (active). For the same molecule, the growth (SNB-19 CNS) was -88.6% (active), the growth (U251 CNS) was 11.6% and the growth (PC-3 prostate) was 23.5%. For the same molecule, the growth (SK-MEL-5 melanoma) was -83.6% (active), the growth (UACC-62 melanoma) was -53.5% (active) and the growth (LOX IMVI melanoma) was -98.4% (active). The growth (SK-MEL-28 melanoma) was 20.2%, the growth (SK-MEL-2 melanoma) was -89.4% (active) and the growth (EKVX NSCLC) was 65.7%. The growth (SN12C renal) was 18.5%, the growth (UO-31 renal) was -80.2% (active) and the growth (TK-10 renal) was 105%. For the same molecule, the growth (ACHN renal) was -86.5% (active), the growth (CAKI-1 renal) was 53.1% and the growth (A498 renal) was 119%. The growth (CCRF-CEM leukemia) was -7.23% (active) and the growth (MOLT-4 leukemia) was -43.5% (active).
Molecule `COc1cc(CNC(=O)C[C@H](C)CCC=C(C)C)ccc1OCc1cn(-c2ccc(Br)cc2)nn1` has a growth (HCT-15 colon) of 82.4%, a growth (HT29 colon) of 94.4% and a growth (SNB-75 CNS) of 47.3%. It also gave a growth (SNB-19 CNS) of 57.7%, a growth (U251 CNS) of 63.4% and a growth (PC-3 prostate) of 81.4%. It also gave a growth (SK-MEL-5 melanoma) of 55.7%, a growth (UACC-62 melanoma) of 65.1% and a growth (LOX IMVI melanoma) of 74%. The growth (SK-MEL-28 melanoma) was 96.5%, the growth (SK-MEL-2 melanoma) was 78% and the growth (EKVX NSCLC) was 79%. For the same molecule, the growth (SN12C renal) was 71.6%, the growth (UO-31 renal) was 62.9% and the growth (TK-10 renal) was 109%. It also gave a growth (ACHN renal) of 56.4%, a growth (CAKI-1 renal) of 28.8% and a growth (A498 renal) of 105%. The growth (CCRF-CEM leukemia) was 61.1% and the growth (MOLT-4 leukemia) was 70%.
